Laboratory results as given in ChEMBL document CHEMBL3988442, “University of Dundee, Small-Polar-MMV Screening Library” (2021).
For some assays here: Potency and affinity values are given separately.

Columns and labels:
Set-up in all cases: scale not given: direction of the effect not stated beside the values
[1] = molecular target: Protein translocase subunit SecA (Escherichia coli (strain K12)) (UniProt P10408); test: Assay to Identify E. coli SecA ATPase Inhibitors; assay type: functional; conditions: 30 µM
Sequence of Protein translocase subunit SecA (Escherichia coli (strain K12)) (P10408 whole entry): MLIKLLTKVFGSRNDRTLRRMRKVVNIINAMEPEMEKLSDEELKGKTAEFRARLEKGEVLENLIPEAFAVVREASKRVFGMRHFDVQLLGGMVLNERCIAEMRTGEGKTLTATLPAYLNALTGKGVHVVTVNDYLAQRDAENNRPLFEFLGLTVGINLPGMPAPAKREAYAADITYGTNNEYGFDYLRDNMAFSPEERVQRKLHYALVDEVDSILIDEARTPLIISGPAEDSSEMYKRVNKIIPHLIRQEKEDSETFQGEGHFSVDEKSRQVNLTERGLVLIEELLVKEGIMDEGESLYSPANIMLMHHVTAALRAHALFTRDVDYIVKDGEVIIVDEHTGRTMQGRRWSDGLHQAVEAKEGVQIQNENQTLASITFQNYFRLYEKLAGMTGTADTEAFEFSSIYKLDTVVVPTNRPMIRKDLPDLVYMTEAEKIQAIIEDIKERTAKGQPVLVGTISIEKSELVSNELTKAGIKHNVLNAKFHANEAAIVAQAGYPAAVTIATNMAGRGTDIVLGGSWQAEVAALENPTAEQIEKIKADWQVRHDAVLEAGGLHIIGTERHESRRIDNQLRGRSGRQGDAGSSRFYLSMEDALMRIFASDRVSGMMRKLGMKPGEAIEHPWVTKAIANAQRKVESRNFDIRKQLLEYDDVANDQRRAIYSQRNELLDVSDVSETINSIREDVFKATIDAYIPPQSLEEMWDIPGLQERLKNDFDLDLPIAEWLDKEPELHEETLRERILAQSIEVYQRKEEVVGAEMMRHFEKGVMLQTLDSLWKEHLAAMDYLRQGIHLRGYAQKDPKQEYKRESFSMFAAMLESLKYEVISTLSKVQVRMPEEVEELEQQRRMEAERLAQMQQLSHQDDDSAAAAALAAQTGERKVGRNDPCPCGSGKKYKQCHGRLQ

[2] = molecular target: T1, Ubiquitin-activating enzyme e1, putative (Leishmania donovani (strain BPK282A1)) (UniProt E9BSI1); test: Leishmania donovani Ubiquitin Activating Enzyme (LdE1); assay type: functional; conditions: 30 µM
T1 sequence (whole entry): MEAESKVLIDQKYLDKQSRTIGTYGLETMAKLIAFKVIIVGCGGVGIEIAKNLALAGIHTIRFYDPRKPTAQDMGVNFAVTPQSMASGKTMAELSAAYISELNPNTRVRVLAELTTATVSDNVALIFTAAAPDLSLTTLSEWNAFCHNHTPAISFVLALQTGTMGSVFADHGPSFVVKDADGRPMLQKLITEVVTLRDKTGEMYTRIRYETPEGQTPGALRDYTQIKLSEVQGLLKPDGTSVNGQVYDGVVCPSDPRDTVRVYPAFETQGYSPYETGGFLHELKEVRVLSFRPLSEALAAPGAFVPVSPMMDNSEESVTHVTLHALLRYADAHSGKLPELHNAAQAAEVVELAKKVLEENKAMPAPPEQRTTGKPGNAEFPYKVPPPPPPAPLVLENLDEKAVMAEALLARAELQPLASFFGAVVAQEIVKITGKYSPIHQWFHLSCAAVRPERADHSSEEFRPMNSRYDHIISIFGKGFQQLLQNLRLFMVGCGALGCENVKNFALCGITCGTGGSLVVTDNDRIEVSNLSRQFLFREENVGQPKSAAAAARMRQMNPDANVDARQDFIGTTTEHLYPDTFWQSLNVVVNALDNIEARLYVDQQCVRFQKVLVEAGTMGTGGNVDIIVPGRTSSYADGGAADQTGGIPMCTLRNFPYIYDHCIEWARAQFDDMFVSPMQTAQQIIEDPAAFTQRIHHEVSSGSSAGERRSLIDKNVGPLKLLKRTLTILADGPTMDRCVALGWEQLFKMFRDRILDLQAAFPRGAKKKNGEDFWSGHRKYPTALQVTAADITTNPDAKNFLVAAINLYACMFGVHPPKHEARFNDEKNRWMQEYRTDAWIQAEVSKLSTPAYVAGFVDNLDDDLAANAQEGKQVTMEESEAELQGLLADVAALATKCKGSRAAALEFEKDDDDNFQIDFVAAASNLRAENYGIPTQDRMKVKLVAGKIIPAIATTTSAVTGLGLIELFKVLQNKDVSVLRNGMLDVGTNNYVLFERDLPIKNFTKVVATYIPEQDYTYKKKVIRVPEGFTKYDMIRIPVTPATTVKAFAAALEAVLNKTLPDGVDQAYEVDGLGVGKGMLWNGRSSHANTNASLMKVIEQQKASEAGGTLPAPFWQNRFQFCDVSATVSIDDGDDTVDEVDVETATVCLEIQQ

[3] = molecular target: AMP-activated protein kinase, AMPK (Homo sapiens) (UniProt P54646+O43741+P54619+Q9UGJ0+Q9Y478+Q13131+Q9UGI9); test: AMP-dependent Kinase enzyme assay. An in vitro enzyme assay that detects ADP turnover that is directly proportional to AMPK activity. This uses naive AMPK that is activated during the assay with MK-8722; assay type: functional; conditions: 30 µM
[4] = molecular target: Sialic acid-binding Ig-like lectin 9 (Homo sapiens) (UniProt Q9Y336); test: Hs-Siglec9 ALPHAscreen SOP 20170721; conditions: 10 µM
Sequence of Sialic acid-binding Ig-like lectin 9 (Homo sapiens) (Q9Y336 whole entry): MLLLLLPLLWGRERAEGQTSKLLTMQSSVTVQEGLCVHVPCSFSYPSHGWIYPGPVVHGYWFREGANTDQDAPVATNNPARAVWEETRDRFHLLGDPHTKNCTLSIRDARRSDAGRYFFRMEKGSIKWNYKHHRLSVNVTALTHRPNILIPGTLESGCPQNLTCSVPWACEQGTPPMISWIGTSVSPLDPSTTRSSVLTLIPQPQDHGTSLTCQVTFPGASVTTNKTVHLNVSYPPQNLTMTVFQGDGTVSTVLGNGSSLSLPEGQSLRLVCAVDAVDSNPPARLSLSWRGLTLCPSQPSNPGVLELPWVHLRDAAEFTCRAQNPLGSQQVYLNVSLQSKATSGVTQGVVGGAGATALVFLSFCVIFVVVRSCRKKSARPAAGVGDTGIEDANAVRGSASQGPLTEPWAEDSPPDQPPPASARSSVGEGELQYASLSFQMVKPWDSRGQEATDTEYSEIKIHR

[5] = system: Trypanosoma cruzi; test: Trypanosoma cruzi phosphomannomutase and mannose-1-phosphate guanylyltransferase assay; assay type: functional; conditions: 10 µM
[6] = molecular target: T2, Arginase-2, mitochondrial (Homo sapiens) (UniProt P78540); test: in vitro enzyme assay to detect the production of urea directly proportional to the activity of Arginase II; assay type: functional; conditions: 33.3 µM; note: in the data most compounds retested in dose-response had high values
T2 sequence (whole entry): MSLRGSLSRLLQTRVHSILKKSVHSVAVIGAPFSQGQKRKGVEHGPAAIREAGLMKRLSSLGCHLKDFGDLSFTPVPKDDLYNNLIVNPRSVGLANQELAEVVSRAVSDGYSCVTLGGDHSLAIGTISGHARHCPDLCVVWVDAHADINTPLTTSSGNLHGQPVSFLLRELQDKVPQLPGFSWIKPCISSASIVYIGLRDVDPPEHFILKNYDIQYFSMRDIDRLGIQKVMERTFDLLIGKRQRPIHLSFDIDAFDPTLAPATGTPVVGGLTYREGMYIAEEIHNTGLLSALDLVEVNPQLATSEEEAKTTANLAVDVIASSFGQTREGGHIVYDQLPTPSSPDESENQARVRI

[7] = molecular target: T3, Proteasome subunit beta (Trypanosoma cruzi) (UniProt O96673); test: Trypanosoma cruzi proteasome chymotrypsin-like activity (TcProtChymo) assay.; note: in the data most compounds retested in dose-response had high values; assay type: functional; conditions: 9.37 µM
T3 sequence (whole entry): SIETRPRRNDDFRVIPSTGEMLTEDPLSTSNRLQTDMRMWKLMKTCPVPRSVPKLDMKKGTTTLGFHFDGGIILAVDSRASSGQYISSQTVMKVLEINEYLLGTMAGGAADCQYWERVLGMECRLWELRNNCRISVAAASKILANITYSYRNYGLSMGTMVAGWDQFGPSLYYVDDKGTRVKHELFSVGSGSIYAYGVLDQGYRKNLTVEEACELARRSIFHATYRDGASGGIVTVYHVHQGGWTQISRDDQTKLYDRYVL

[8] = organism: Homo sapiens; test: To identify inhibition of the IFN signalling (Jak-Stat) pathway via expression of an eGFP reporter gene under the control of an IFN-stimulated response element (ISRE) containing MxA promoter.; assay type: functional; conditions: 30 µM
[9] = molecular target: T4, Tyrosyl-tRNA synthetase, putative (Trypanosoma cruzi (strain CL Brener)) (UniProt Q4DSP6); test: Trypanosoma cruzi tyrosyl tRNA synthetase (TcYRS) _High Tyrosine SOP; assay type: functional; conditions: 30 µM; note: in the data most compounds retested in dose-response had high values
T4 sequence (whole entry): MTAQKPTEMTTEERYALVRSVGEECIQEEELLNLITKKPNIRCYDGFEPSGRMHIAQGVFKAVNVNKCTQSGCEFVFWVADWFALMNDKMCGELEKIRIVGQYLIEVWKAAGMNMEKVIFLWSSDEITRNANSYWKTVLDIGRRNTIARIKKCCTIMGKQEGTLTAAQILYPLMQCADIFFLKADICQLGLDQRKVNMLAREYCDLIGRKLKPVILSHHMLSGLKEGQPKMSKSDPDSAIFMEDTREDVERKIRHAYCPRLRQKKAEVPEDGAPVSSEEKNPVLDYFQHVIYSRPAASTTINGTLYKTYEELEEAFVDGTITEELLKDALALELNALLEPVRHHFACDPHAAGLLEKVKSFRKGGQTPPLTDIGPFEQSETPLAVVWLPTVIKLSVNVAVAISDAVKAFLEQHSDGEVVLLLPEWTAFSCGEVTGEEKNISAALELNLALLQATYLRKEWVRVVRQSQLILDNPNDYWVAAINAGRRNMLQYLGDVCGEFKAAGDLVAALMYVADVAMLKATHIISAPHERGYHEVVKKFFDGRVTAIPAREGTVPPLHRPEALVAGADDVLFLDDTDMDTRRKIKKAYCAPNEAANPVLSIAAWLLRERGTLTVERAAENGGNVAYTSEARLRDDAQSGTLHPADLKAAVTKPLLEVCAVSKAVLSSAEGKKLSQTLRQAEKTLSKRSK

[10] = molecular target: T4, Tyrosyl-tRNA synthetase, putative (Trypanosoma cruzi (strain CL Brener)); test: Trypanosoma cruzi tyrosyl tRNA synthetase (TcYRS) SOP; assay type: functional; conditions: 30 µM
[11] = molecular target: Chromo domain-containing protein 1 (Saccharomyces cerevisiae (strain ATCC 204508 / S288c) (Baker's yeast)) (UniProt P32657); test: ScCHD-1 Enzyme Inhibition Assay; assay type: functional; conditions: 30 µM; note: in the data most compounds retested in dose-response had high values
Sequence of Chromo domain-containing protein 1 (Saccharomyces cerevisiae (strain ATCC 204508 / S288c) (Baker's yeast)) (P32657 whole entry, the tested form may be a part): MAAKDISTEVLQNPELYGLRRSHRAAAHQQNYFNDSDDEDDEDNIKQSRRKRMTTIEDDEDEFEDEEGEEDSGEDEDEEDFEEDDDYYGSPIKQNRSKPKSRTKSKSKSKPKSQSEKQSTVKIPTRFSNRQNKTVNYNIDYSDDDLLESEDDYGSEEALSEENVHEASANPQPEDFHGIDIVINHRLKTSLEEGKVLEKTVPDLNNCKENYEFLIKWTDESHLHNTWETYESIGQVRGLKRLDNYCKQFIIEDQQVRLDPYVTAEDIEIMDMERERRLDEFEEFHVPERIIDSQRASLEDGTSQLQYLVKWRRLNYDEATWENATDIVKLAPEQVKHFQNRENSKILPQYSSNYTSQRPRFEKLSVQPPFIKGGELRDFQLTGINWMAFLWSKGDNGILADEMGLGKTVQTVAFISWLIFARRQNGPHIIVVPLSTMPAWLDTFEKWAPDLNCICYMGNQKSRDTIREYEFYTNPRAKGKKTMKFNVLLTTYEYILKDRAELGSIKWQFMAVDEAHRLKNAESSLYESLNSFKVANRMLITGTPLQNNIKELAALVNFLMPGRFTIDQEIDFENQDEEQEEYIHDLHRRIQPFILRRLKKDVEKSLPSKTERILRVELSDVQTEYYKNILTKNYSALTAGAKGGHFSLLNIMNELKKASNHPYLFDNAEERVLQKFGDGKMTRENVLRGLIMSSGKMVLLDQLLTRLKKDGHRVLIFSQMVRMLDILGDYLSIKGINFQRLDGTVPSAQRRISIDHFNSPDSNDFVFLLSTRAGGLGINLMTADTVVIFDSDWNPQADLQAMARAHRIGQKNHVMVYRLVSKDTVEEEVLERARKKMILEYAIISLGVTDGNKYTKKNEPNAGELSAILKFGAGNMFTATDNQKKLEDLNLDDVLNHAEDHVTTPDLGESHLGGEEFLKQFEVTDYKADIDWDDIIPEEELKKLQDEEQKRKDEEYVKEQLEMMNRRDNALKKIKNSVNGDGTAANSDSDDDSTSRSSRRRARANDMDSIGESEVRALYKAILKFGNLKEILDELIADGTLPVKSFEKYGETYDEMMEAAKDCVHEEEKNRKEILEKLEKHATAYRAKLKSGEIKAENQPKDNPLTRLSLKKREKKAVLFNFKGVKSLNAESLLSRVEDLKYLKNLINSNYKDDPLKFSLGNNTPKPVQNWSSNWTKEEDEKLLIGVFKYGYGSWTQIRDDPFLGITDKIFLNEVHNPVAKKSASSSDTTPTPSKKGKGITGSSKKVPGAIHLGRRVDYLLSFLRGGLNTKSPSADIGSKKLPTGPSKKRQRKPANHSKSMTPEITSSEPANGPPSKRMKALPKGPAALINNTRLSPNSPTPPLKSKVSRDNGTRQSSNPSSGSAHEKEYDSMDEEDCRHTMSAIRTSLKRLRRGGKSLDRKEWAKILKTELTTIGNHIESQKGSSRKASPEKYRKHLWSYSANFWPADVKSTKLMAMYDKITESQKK

| Compound | Percent Effect [1] [%] | Percent Effect [2] [%] | Percent Effect [3] [%] | Percent Effect [4] [%] | Percent Effect [5] [%] | Percent Effect [6] [%] | Percent Effect [7] [%] | Percent Effect [8] [%] | Percent Effect [9] [%] | Percent Effect [10] [%] | Percent Effect [11] [%] |
| --- | --- | --- | --- | --- | --- | --- | --- | --- | --- | --- | --- |
| CCN(CCNC(=O)c1ccccc1OCCOC)C1CC1 | -1.14 | 21.5 | -0.982 | -8.11 | 0.513 | -4.52 | 17 | 14.4 | 3.12 | 17.7 | -34.3 |
| c1ccc(CC2CCN(Cc3ccnc(-c4cccnc4)n3)CC2)cc1 | 0.966 | -4.05 | 9.39 | 1.78 | 0.198 | 1.16 | -1.56 | 18.1 | 4.3 | 6.49 | 7.16 |
| Cc1nccn1-c1cc(CNC(=O)CCNC(=O)C2CCCC2)ccn1 | -5.76 | 21.1 | -10 | 9.11 | 6.63 | -4.68 | 5.84 | 5.17 | 8.37 | 23.5 | -6.78 |
| CC(C)CCOCCNC(=O)Nc1cc(C(F)(F)F)c[nH]c1=O | -7.54 | 8.11 | 3.62 | 2.66 | -0.464 | -0.924 | 1.62 | 6.69 | 6.93 | 13.4 | 7.34 |
| CN(C)CCNC(=O)c1ccc(OC2CCN(S(C)(=O)=O)CC2)c(Cl)c1 | -6.99 | 18.9 | -3.92 | 19.3 | 8.5 | 3.23 | 13.8 | -5.52 | 7.53 | 21 | -4.57 |
| Cc1cc(C)n(C2CN(CC(O)COc3ccc(F)cc3)C2)n1 (configuration not stated) | -3.4 | -20.8 | 2.93 | 9.67 | -1.12 | 1.42 | -0.169 | -11.2 | 4.85 | -4.88 | -2.37 |
| CCc1cc(NCCNc2cccnc2)n2nccc2n1 | -3.38 | 2.7 | 3.96 | 4.15 | -3.09 | 1.91 | 10 | 13.2 | 4.76 | 7.32 | -3.82 |
| O=C(c1ccccn1)N1C[C@@H]2CC[C@H](C1)N(C(=O)CCc1cccs1)C2 | -6.27 | 5.2 | 2.15 | 9.38 | 6.59 | -74.5 | 13.1 | -10.3 | 3.23 | 8.64 | 2.24 |
| CCC1(CO)CCCN(c2ncccc2C#N)C1 (configuration not stated) | -4.07 | -5.41 | -0.35 | 5.12 | -1.74 | -3.81 | -0.69 | 19.1 | -1.59 | 0 | -3.09 |
| O=C(CN1CCOC(Cn2cccn2)C1)Nc1nccs1 (configuration not stated) | -3.64 | 21.6 | -3.52 | 14.3 | 6.22 | -1.29 | 8.8 | 7.16 | 5.94 | 25.6 | -6.75 |
| Cc1cc(CN2CCN(C(=O)NCc3ccc(C)s3)CC2)no1 | -0.722 | 17.7 | -2.9 | 3.54 | -4.82 | 10.3 | 3.85 | 15.8 | 2.46 | 21.5 | -5.4 |
| COc1ncccc1NC(=O)N(Cc1ccc(C)o1)C1CC1 | -4.84 | 13 | 6 | 6.62 | 8.05 | -4.27 | 2.53 | 56.7 | 6.8 | 19.5 | -5.73 |
| Cc1ccc(N2CCCC(NCC(=O)NC3CCOCC3)C2)nn1 (configuration not stated) | -5.04 | -3.8 | -5.1 | 4.11 | -1.13 | 4.95 | 3.94 | -13.5 | 0 | 5.06 | -2.4 |
| Cc1ccc(C)c(NC(=O)N(C)Cc2cnn(C)c2)c1 | -3.08 | 21.6 | -1.59 | -5.73 | -5.94 | -0.401 | 11.3 | 20.3 | 7.39 | 16.1 | -4.13 |
| C[C@@H]1CN(C(=O)c2ccc(C#N)nc2)CC[C@@]1(O)C1CCOCC1 | -2.31 | 5.41 | -1.11 | 17.6 | 6.18 | 10.5 | 3.45 | 14.3 | 5.82 | 9.76 | -1.75 |
| CCN(C)c1ccc(C(=O)N(CCOC)Cc2ccccn2)cc1 | -4.29 | 21.3 | -3.55 | 21.4 | 7.89 | 38.5 | 15.2 | 20.7 | 6.01 | 21 | -5.22 |
| O=C1CN(Cc2nnc(-c3ccccc3Br)o2)CCN1 | -1.52 | 9.72 | 0.225 | -0.91 | 2.43 | 2.65 | 25.1 | -21.9 | 1.05 | 7.69 | -3.03 |
| CCOC1CCCN(C(=O)c2cnc3c(cnn3C3CCCC3)c2)C1 (configuration not stated) | -4.83 | 0 | 2.09 | 0.582 | -2.93 | -2.66 | -2.38 | 24.1 | 1.48 | -8.86 | -4.24 |
| Cc1nn(CC(=O)N2CCCCC2Cn2cccn2)c(C)c1Cl (configuration not stated) | -2.25 | 2.7 | 0.616 | -1.03 | -4.3 | 2.92 | 14.4 | 7.18 | 1.98 | 13.4 | -2.37 |
| COc1ccc(CN2CCC(O)CC2)c(OC)c1 | -2.06 | 0 | -1.5 | 2.82 | 1.93 | -1.91 | 4.83 | 13.4 | 2.65 | 9.76 | -0.716 |
| CCn1nc(CC(C)C)cc1C(=O)N1C[C@H](O)[C@@H](N2CCCCC2)C1 | -3.95 | 16 | -4.12 | 15.8 | 6.33 | 4.69 | 12.6 | -6.25 | 2.73 | 13.6 | -6.08 |
| COc1cccc([C@@H]2CN(C(=O)c3ccc(C)cc3O)C[C@H]2C(=O)O)c1 | -3.46 | 21.6 | -1.7 | 25.8 | 4.59 | 40.9 | 15.9 | 1.8 | 3.23 | 18.5 | -5.84 |
